The values below come from PubChem BioAssay (NCATS).

Structures are written as SMILES. Inconclusive results are not listed. Values without a mark were called inactive. The source made the active and inactive calls. The call rests on the fitted dose curve; tested in HEK293 reporter line. Bridge positions count the residues as written; N and C are the ends. Square brackets hold non-standard residues; d marks the D form. Peptide text beside a SMILES is read from it. hArg = N=C(N)NCCCC[C@H](N)C(=O)O; Mpa = O=C(O)CCS
On the % scale 0 is the no-effect control and ±100 the full control effect.

This test is described as follows: qHTS for Inhibitors of the Functional Ribonucleoprotein Complex (vRNP) of Lymphocytic Choriomeningitis Arenaviruses (LCMV): Viability assay - alamar blue signal for LCMV Primary Screen (AID 1347085). Further: nearly all actives have a fitted effect of over 80% in size. The note with it: alamar blue viability counter-screen, LCMV vRNP screen cells; series mostly up to 57.5 µM; activity change, negative = lower viability: at the top concentration.
Regarding `CCCCCCc1ccc(O)cc1O`, the “activity change, negative = lower viability” value is 0.888%.

`CCCCCCCCCCOCC(O)CN` (centres undefined): the “activity change, negative = lower viability” value was 0.2%.

`CNC(=O)CN(CCN(CCN(CC(=O)[O-])CC(=O)NC)CC(=O)[O-])CC(=O)[O-].O.[Gd+3]`: the “activity change, negative = lower viability” value is 2.81%.

With `Fc1ccc(C(c2ccc(F)cc2)N2CCN(C/C=C/c3ccccc3)CC2)cc1`, the Potency entry is “inactive”.

As to `O=C1CC2(CCCC2)CC(=O)N1CCCCN1CCN(c2ncccn2)CC1`, the Potency result was “inactive”.

Turning to `CC(C)C(=O)OCc1cccc(OC(=O)[C@@H]2N3C(=O)[C@@H](NC(=O)Cc4ccccc4)[C@H]3SC2(C)C)c1`, the “activity change, negative = lower viability” value was 13.2%.

As to `NS(=O)(=O)c1cc2c(cc1Cl)NCNS2(=O)=O`, the Potency result is “inactive”.

As to `NC(=O)[C@@H]1CSSCCC(=O)N[C@@H](CCCCN=C(N)N)C(=O)NCC(=O)N[C@@H](CC(=O)O)C(=O)N[C@@H](Cc2c[nH]c3ccccc23)C(=O)N2CCC[C@H]2C(=O)N1` ([Mpa][hArg]GDWPC-NH2; disulfide 1-7), the “activity change, negative = lower viability” value is 4.93%.

As for `CCn1cc(C(=O)O)c(=O)c2cc(F)c(N3CCN(C)CC3)cc21`, the “activity change, negative = lower viability” value is -0.962% [at 24.7 µM].

On to `Cc1cccc(OCC(O)CNC(C)(C)C)c1C` (centres undefined), for which the “activity change, negative = lower viability” value is -0.752%.

As to `O=C(CCCCC(=O)Nc1c(I)cc(I)c(C(=O)O)c1I)Nc1c(I)cc(I)c(C(=O)O)c1I`, the “activity change, negative = lower viability” value is 0.223%.

On to `CCC(=O)Oc1ccc2c(c1)CC[C@@H]1[C@@H]2CC[C@@]2(C)[C@H]1C[C@@H](OC(=O)CC)[C@@H]2OC(=O)CC`, for which the “activity change, negative = lower viability” value is 5.4%.

In the case of `CC(=O)OC[C@H]1O[C@@](COC(C)=O)(O[C@H]2O[C@H](COC(C)=O)[C@@H](OC(C)=O)[C@H](OC(C)=O)[C@H]2OC(C)=O)[C@@H](OC(C)=O)[C@@H]1OC(C)=O`, the “activity change, negative = lower viability” value was 1.02%.

Take `CC[N+](CC)(CC(=O)Nc1c(C)cccc1C)Cc1ccccc1`: the “activity change, negative = lower viability” value was 14%.

As to `c1ccc(C(O[C@H]2CCCN(CCc3ccc4c(c3)OCO4)C2)c2ccccc2)cc1`, the “activity change, negative = lower viability” value was -0.542%.

Consider `OCCN1CCN(CCCN2c3ccccc3C=Cc3ccccc32)CC1`, for which the Potency result is “inactive”.

As to `O=c1[nH]c(=O)c2[nH]c(=O)[nH]c2[nH]1`, the activity change, negative = lower viability is -14.6% [at 11.5 µM].

As to `Cc1ccc(N(CC2=NCCN2)c2cccc(O)c2)cc1`, the Potency result is “inactive”.

In the case of `Cc1cccc(N(C)C(=S)Oc2ccc3c(c2)C2CCC3C2)c1` (centres undefined), the “activity change, negative = lower viability” value was 6.43%.

As for `C[C@H]1NCc2cc(-c3ccc4c(=O)c(C(=O)O)cn(C5CC5)c4c3OC(F)F)ccc21`, the “activity change, negative = lower viability” value was 20.7% [at 24.7 µM].

Regarding `CCN(CC)C(=O)C1CN2CCc3cc(OC)c(OC)cc3C2CC1OC(C)=O` (centres undefined), the “activity change, negative = lower viability” value is 9.58%.

Take `CC1(C)[C@@H](OC(=O)CCC(=O)O)CC[C@]2(C)[C@H]3C(=O)C=C4[C@@H]5C[C@@](C)(C(=O)O)CC[C@]5(C)CC[C@@]4(C)[C@]3(C)CC[C@@H]12`: the “activity change, negative = lower viability” value is 22.7%.

As to `COC(=O)C1=C(C)NC(C)=C(C(=O)OC)C1c1ccccc1[N+](=O)[O-]`, the “activity change, negative = lower viability” value is -0.45%.

Turning to `Cc1c(C)c2c(c(C)c1OC(=O)CCC(=O)OCCO)CC[C@@](C)(CCC[C@H](C)CCC[C@H](C)CCCC(C)C)O2`, the “activity change, negative = lower viability” value is -177%.

As for `CN(C)CCCN1c2ccccc2Sc2ccccc21`, the Potency result is “inactive”.

On to `COc1cc2c(cc1OC)C(C(C(=O)N(CCc1ccc(OC)c(OC)c1OC)CCc1ccc(OC)c(OC)c1OC)c1ccccc1)=NCC2` (centres undefined), for which the “activity change, negative = lower viability” value was 2.06%.

Turning to `Nc1c(NC/C=C\COc2cc(CN3CCCCC3)ccn2)c(=O)c1=O`, the “activity change, negative = lower viability” value is -3.57% [at 24.7 µM].

Consider `CCc1cccc(N(C)C(N)=Nc2cccc3ccccc23)c1`, for which the Potency entry was “inactive”.

`O=C(O)COC(=O)Cc1ccccc1Nc1c(Cl)cccc1Cl`: the “activity change, negative = lower viability” value was -0.0168%.

On to `N[C@@H](Cc1ccc(O)cc1)C(=O)O`, for which the activity change, negative = lower viability is 1.19% [at 11.5 µM].

Take `CC(C)Cn1cnc2c1c(=O)n(C)c(=O)n2C`: the “activity change, negative = lower viability” value is -1.11%.

As to `CCn1ccnc1CC1COc2ccccc2O1` (centres undefined), the Potency result is “inactive”.

Regarding `Cc1c(-c2ccccc2)oc2c(C(=O)OCCN3CCCCC3)cccc2c1=O`, the “activity change, negative = lower viability” value is 12.4%.

Turning to `CC(=O)O[C@H]1CC[C@@]2(C)C(=CC[C@@H]3[C@@H]2CC[C@]2(C)C(C(C)=O)=CC[C@@H]32)C1`, the “activity change, negative = lower viability” value is 12.5%.

With `Cc1cc(N)c2cc(NC(=O)Nc3ccc4nc(C)cc(N)c4c3)ccc2n1`, the “activity change, negative = lower viability” value was 7.05%.

In the case of `COc1ccc(CN(CCN(C)C)c2ccccn2)cc1`, the Potency entry is “inactive”.

Regarding `CCCCOc1ccc(OCCCN2CCOCC2)cc1`, the “activity change, negative = lower viability” value was -52.9%.

In the case of `O=C(O)CCc1nc(-c2ccccc2)c(-c2ccccc2)o1`, the Potency entry was “inactive”.

As to `Oc1cccc2[nH]ccc12`, the “activity change, negative = lower viability” value is 8%.
